This is part of a sample that, as a whole, favours compounds with a hit. Of some 83,000 tested, about 20% had one in any assay.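 Testing used 96-well plates and a 48-hour single-concentration exposure. Example: -40 means 40% of the starting cells died.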 A number with no mark means an inactive call. Activity calls are given as the source filed them. Rule for the calls: active = growth percent below 10; inactive = the rest.
Experiments:
Assay in all cases: NCI-60 one-dose screen, 48 h (100 = growth as untreated, 0 = no growth, -100 = all killed)
Conditions in all cases: 10 µM
[1] = test system: NCI-H23 lung
[2] = test system: NCI-H226 lung
[3] = test system: NCI-H322M lung
[4] = test system: HOP-62 NSCLC
[5] = test system: NCI-H460 lung
[6] = test system: HOP-92 NSCLC
[7] = test system: NCI-H522 lung
[8] = test system: A549/ATCC NSCLC
[9] = test system: 786-0 renal
[10] = test system: COLO 205 colon
[11] = test system: DU-145 prostate
[12] = test system: K-562 leukemia
[13] = test system: MALME-3M melanoma
[14] = test system: RXF 393 renal
[15] = test system: SF-295 CNS
[16] = test system: SF-539 CNS
[17] = test system: UACC-257 melanoma
[18] = test system: M14 melanoma
[19] = test system: MDA-MB-231 breast
[20] = test system: SF-268 CNS

| Structure (SMILES) | growth [1] | growth [2] | growth [3] | growth [4] | growth [5] | growth [6] | growth [7] | growth [8] | growth [9] | growth [10] | growth [11] | growth [12] | growth [13] | growth [14] | growth [15] | growth [16] | growth [17] | growth [18] | growth [19] | growth [20] |
| --- | --- | --- | --- | --- | --- | --- | --- | --- | --- | --- | --- | --- | --- | --- | --- | --- | --- | --- | --- | --- |
| Cc1ccc(C)n1-c1ccsc1C(=O)NNC(=O)C(Cl)Cl | 98.4% | 93% | 98.6% | 96.6% | 104% | 90.5% | 91.9% | 102% | 101% | 120% | 109% | 97.8% | 93.2% | 114% | 101% | 102% | 98.2% | 106% | – | – |
| COc1ccc2c(NCCCCCCCCNc3c4ccccc4nc4cc(OC)ccc34)c3ccccc3nc2c1 | -92.2% (active) | -65.3% (active) | -74.3% (active) | -99.2% (active) | -100% (active) | -100% (active) | -74.1% (active) | -64.7% (active) | -100% (active) | -100% (active) | -100% (active) | -100% (active) | -98.1% (active) | -74.3% (active) | -92.1% (active) | -100% (active) | -88.8% (active) | -100% (active) | -89.5% (active) | -99.3% (active) |
| CCOC(=O)c1cc(/C=C/c2ccc(Cl)cc2Cl)on1 | 47.4% | 14.9% | 81.6% | 81% | 3.82% (active) | 100% | 54.5% | 91.6% | -68.6% (active) | 57.4% | 30.6% | 5.36% (active) | 69.6% | -37.3% (active) | 17.6% | -48.5% (active) | 105% | 56% | – | 89.1% |
| CCCC(=O)Nc1ccc2c(c1)CN1C(=O)c3ccccc3C1=N2 | 106% | 100% | 99.1% | 104% | 103% | 95.3% | 106% | 90% | 99.2% | 109% | 101% | 102% | – | 109% | 86.7% | 89.6% | 102% | 113% | 103% | 101% |
| COc1cc(OC)c2ccc(=O)oc2c1 | 101% | 114% | 107% | 101% | 104% | 98.3% | 116% | 97% | 105% | 107% | 102% | – | 136% | 123% | 100% | 106% | 98.1% | 115% | 93.4% | 102% |
| CN(C)CCN(C)CC(C)(C)C(=O)/C=C/c1ccc(Cl)cc1 | 5.94% (active) | -3.14% (active) | 5.34% (active) | 3.79% (active) | -14.9% (active) | -24.9% (active) | -62.6% (active) | 8.12% (active) | -22.5% (active) | -86.5% (active) | 6.16% (active) | 4.79% (active) | -27.7% (active) | -82.8% (active) | 20.5% | -25.9% (active) | 23.1% | -64.4% (active) | – | – |
| COc1ccc(-c2cc(-c3cc(-c4ccc(OC)cc4)nc(N)n3)nc(N)n2)cc1 | 102% | 99.4% | 94.3% | 94.7% | 99.5% | 105% | 100% | 97.8% | 103% | 107% | 102% | 98.9% | 91.2% | 101% | 96.2% | 98.1% | 99.4% | 104% | – | 102% |
| COC(=O)C(C)Oc1ccc(OC#N)cc1 (stereo not given) | 95% | 97.3% | 100% | 98.2% | 103% | 95.3% | 103% | 99.4% | 102% | 107% | 105% | 94.1% | 93.1% | 101% | 96.3% | 94.6% | 104% | 101% | – | 98.9% |
| c1ccc(/C(=N\N=C(/c2ccccc2)c2cccs2)c2cccs2)cc1 | 97.3% | 89.3% | 83.1% | 102% | 105% | 92% | 83.1% | 105% | 84.8% | 99.3% | 105% | 83.6% | – | 108% | 95.8% | 111% | 106% | 101% | – | 97% |
| Cc1cc2nc(CC(=O)c3cccc([N+](=O)[O-])c3)c(=O)[nH]c2cc1C | 80.3% | 90.7% | 93.8% | 101% | 87.6% | 74.9% | 70.4% | 97.9% | 85.5% | 110% | 100% | 73.7% | 98.5% | 107% | 75.4% | 88.2% | 97% | 81.4% | – | 98.1% |
| O=C(c1ccc(O)cc1)c1ccc(O)cc1 | 106% | 98.1% | 95.3% | 97.8% | 108% | 98% | 95.8% | 96.9% | 98.8% | 108% | 110% | 102% | – | 113% | 102% | 100% | 96.2% | 98.7% | 125% | 102% |
| CNC(=S)NC(C)(C)C | 104% | 102% | 98.4% | 101% | 113% | 83.1% | 98% | 98.3% | 101% | 119% | 108% | 103% | 97.1% | 112% | 104% | 99.9% | 92.7% | 98.8% | – | – |
| CCCCNC(=O)C(=O)NCCCC | 105% | 106% | 104% | 108% | 115% | 104% | 112% | 111% | 101% | 117% | 103% | 108% | 95.4% | 107% | 102% | 101% | 105% | 104% | – | 97.9% |
| COC(=O)c1cc(-c2ccc(Cl)c(Cl)c2)[nH]c(=O)c1C#N | 107% | 94.6% | 95.4% | 95.5% | 109% | 91.4% | 97.6% | 101% | 91.7% | 114% | 108% | 108% | 89.1% | 109% | 96.1% | 101% | 98.4% | 99.2% | – | 102% |
| CC(C)NC(=O)OCc1c(COC(=O)NC(C)C)c(-c2ccc(Cl)c(Cl)c2)n2c1SCC2 | 38.6% | -43.7% (active) | 51.4% | 28.7% | 13.3% | 50.8% | 32% | 55.3% | 19% | 53.6% | 41.6% | 34.1% | 62.9% | 6.56% (active) | 27.3% | 32% | 32.3% | 50.3% | – | – |
| O=C(Cc1nc2ccc([N+](=O)[O-])cc2nc1CC(=O)c1cccnc1)c1cccnc1 | 52.7% | 52.2% | 51% | 25.6% | 48.1% | 69.8% | 18.5% | 64.8% | 15.8% | 121% | 76.5% | 70.7% | 68.5% | 20.1% | 54.5% | 30.1% | 78.6% | 82.8% | – | 47% |
